Data reported in PubChem BioAssay (Tox21).
Results filed as inconclusive are left out. Calls of active or inactive are those of the source. Unless noted, the call rests on the fitted dose curve; in most records, active means well fitted curve in the direction sought with a large enough effect in the repeat runs; inconclusive means weak or mixed curves; inactive means no such curve, though single readings can be large; an effect the other way counts as inactive or inconclusive.

Key:
[1] = target: Luciferin 4-monooxygenase (Photinus pyralis) (UniProt P08659); assay: qHTS assay to identify small molecule inhibitors of firefly luciferase (AID 1224835); further: series mostly up to about 120 µM; nearly all actives have a fitted effect of over 25% in size
Procedure, shortened: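 Quantitative HTS format; KM concentrations of both substrates. Purified P. pyralis FLuc activity quantified from luminescence images.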

[2] = qHTS assay to identify small molecule agonists of the constitutive androstane receptor (CAR) signaling pathway - cell viability counter screen (AID 1224836); further: series mostly up to about 92 µM; nearly all actives have a fitted effect of over 45% in size
Procedure, shortened: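 HepG2-CYP2B6-hCAR, 2500 cells/well, 4 h pre-incubation; cpd 15 conc + PK11195 0.75 uM final; 23 h, 37 C/5% CO2; CellTiter-Fluor, fluorescence.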

[3] = qHTS assay to identify small molecule antagonists of the constitutive androstane receptor (CAR) signaling pathway - cell viability counter screen (AID 1224837); further: series mostly up to about 92 µM; nearly all actives have a fitted effect of over 45% in size
Procedure, shortened: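 HepG2-CYP2B6-hCAR cells, 2500/well, 4 hr pre-incubation; compound titration, 15 conc.; CITCO 50 nM final; 23 hr, 37 C/5% CO2; CellTiter-Fluor, fluorescence intensity.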

[4] = target: Nuclear receptor subfamily 1 group I member 3 (Homo sapiens) (UniProt Q14994); assay: qHTS assay to identify small molecule antagonists of the constitutive androstane receptor (CAR) signaling pathway (AID 1224838);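 further: HepG2 cells stably expressing hCAR with CYP2B6 luciferase reporter stimulated by CITCO; nearly all actives have a fitted effect of over 40% in size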
Procedure, shortened: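 HepG2-CYP2B6-hCAR cells; 4 h pre-incubation; cpd (15 conc) + CITCO 50 nM final; 24 h, 37 C/5% CO2; ONE-Glo, luminescence.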

[5] = target: Nuclear receptor subfamily 1 group I member 3 (Homo sapiens) (UniProt Q14994); assay: qHTS assay to identify small molecule agonists of the constitutive androstane receptor (CAR) signaling pathway (AID 1224839);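 further: HepG2 cells stably carrying human CAR and a CYP2B6 luciferase reporter; series mostly up to about 92 µM; nearly all actives have a fitted effect of over 15% in size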
Procedure, shortened: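 HepG2-CYP2B6-hCAR cells, 2500/well, 4 h pre-incubation; compounds 15 conc.; PK11195 0.75 uM final; 24 h, 37 C/5% CO2; ONE-Glo luciferase read.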

[6] = qHTS assay to identify small molecule antagonists of the estrogen related receptor signaling pathway with the pleiotropic PPARgamma coactivator (PGC) from Tox21 10K library - cell viability counter screen (AID 1224840; active means well fitted cell-killing curve with a large enough effect in the repeat runs, not every such curve was filed as active; further: nearly all actives have a fitted effect of over 40% in size)
Procedure, shortened: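 PGC/ERR cells, 2,000/well; 6 h pre-incubation 37 C/5% CO2; cpd in DMSO via pin tool; 17.5 h 37 C; CellTiter-Fluor, 30 min; fluorescence.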

[7] = qHTS assay to identify small molecule antagonists of the estrogen related receptor signaling pathway with the pleiotropic PPARgamma coactivator (PGC) from Tox21 10K library (AID 1224841; call rule not given here; further: series mostly up to about 92 µM; actives are mostly falling curves and most rising ones were filed inactive; nearly all actives have a fitted effect of over 50% in size)
Procedure, shortened: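 PGC/ERR cell line, 2,000 cells/well; 6 h pre-incubation 37 C/5% CO2; compounds (DMSO) pinned in; 18 h, 37 C; One-Glo, 30 min RT; luminescence.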

[8] = qHTS assay to identify small molecule agonists of the estrogen related receptor signaling pathway with the pleiotropic PPARgamma coactivator (PGC) from Tox21 10K library (AID 1224842); further: nearly all actives have a fitted effect of over 15% in size
Procedure, shortened: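 PGC/ERR reporter cells (NTP line) were seeded 2,000 per well, rested 6 h at 37 C/5% CO2, then pin-dosed with compounds in DMSO for 18 h at 37 C; luciferase read by One-Glo luminescence after 30 min at room temperature.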

[9] = target: Thyrotropin receptor (Homo sapiens) (UniProt P16473); assay: qHTS assay to identify small molecule agonists of the thyroid stimulating hormone receptor (TSHR) signaling pathway (AID 1224843; calls by dose curve; further: nearly all actives have a fitted effect of over 45% in size)
Procedure, shortened: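 Cell line HEK293 with TSHR; density 800/well. Exposure 30 min RT. Readout HTRF cAMP (cAMP-d2/anti-cAMP-cryptate), 1 h RT before reading.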

[10] = qHTS assay to identify small molecule agonists of the hypoxia (HIF-1) signaling pathway - cell viability counter screen (AID 1224844; calls by dose curve; further: nearly all actives have a fitted effect of over 50% in size)
Procedure, shortened: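 ME-180 HRE-bla cells, 2,000/well, 0.5% dialyzed FBS; 5 hr settle, 17 hr compound at 37C/5% CO2; CCF4-AM reporter read first, then CellTiter-Glo luminescence after 30 min RT.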

[11] = qHTS assay to identify small molecule agonists of H2AX (AID 1224845; active means well fitted activation curve with a large enough effect in the signal ratio in the repeat runs, not every such curve was filed as active; the % refers to the signal ratio)
Procedure, shortened: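 Wild-type CHO-K1 cells plated overnight, then exposed 3 hr at 37C to compounds at 15 concentrations (0.76% DMSO). Lysed, then HTRF anti-pH2AX(S139)-cryptate/anti-H2AX-d2 detection after 24 hr at room temperature; emissions 665 and 620 nm.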

[12] = qHTS assay to identify small molecule agonists of the hypoxia (HIF-1) signaling pathway (AID 1224846; active means well fitted activation curve with a large enough effect in the signal ratio in the repeat runs, not every such curve was filed as active; the % refers to the signal ratio)
Procedure, shortened: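 Cell line: CellSensor HRE-bla ME-180; 2,000 cells/well; 0.5% dialyzed FBS; 5 h preincubation; DMSO compound pin transfer; 17 h, 37C, 5% CO2; CCF4-AM added; bla FRET signal scored for activation.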

[13] = qHTS assay to identify small molecule agonists of H2AX - cell viability counter screen (AID 1224847; calls by dose curve; further: top concentration of the series differs between compounds; nearly all actives have a fitted effect of over 30% in size)
Procedure, shortened: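 Cells plated first: CHO-K1, 1000 per well in 10% FBS medium, incubated overnight at 37C. Then 15-point compound titration added (final DMSO 0.76%) for 3 hr. Finally CellTiter-Glo added and luminescence read.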

[14] = qHTS assay to identify small molecule antagonists of the estrogen related receptor (ERR) signaling pathway from Tox21 library (AID 1224848); further: nearly all actives have a fitted effect of over 50% in size
Procedure, shortened: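 Screening used an ERR reporter line supplied by NTP, exposed for 18 h at 37 C to library compounds delivered in DMSO. Signal was luciferase luminescence developed with ONE-Glo at room temperature for 30 min.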

[15] = qHTS assay to identify small molecule agonists of the estrogen related receptor (ERR) signaling pathway from Tox21 library (AID 1224849; calls by dose curve; further: nearly all actives have a fitted effect of over 15% in size)
Procedure, shortened: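 ERR cells, 6 h pre-incubation 37 C/5% CO2; cpd in DMSO pinned; 18 h 37 C; ONE-Glo added, 30 min RT; luminescence read. Agonist mode, qHTS.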

[16] = qHTS RealTime-Glo MT Cell Viability Assay in HepG2 cells - 24 hour (AID 1224867); further: nearly all actives have a fitted effect of over 50% in size
Procedure, shortened: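 Tox21 10K library screened in qHTS format on HepG2 cells carrying RealTime-Glo reagents. Compounds were added after a 5 h preincubation, and the luminescent signal from continuous culture was measured repeatedly during 40 h treatment.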

[17] = qHTS RealTime-Glo MT Cell Viability Assay in HEK293 cells - 32 hour (AID 1224868)
Procedure, shortened: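 Luminescence generated by NanoLuc from substrate produced by living HEK293 cells served as the viability signal. Each value reflects the reading at its stated time point during continuous 40 h compound exposure at 37 C.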

[18] = A CellTox Green Cytotoxicity Assay to monitor cytotoxicity in HEK293 cells - 0 hour (AID 1224869); further: nearly all actives have a fitted effect of over 50% in size
Procedure, shortened: (§1)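 Nonlytic real-time cytotoxicity: HEK293 + CellTox Green reagent plated, 5 h preincubation, pintool compound addition (23 nL in DMSO), 37 C for 40 h, fluorescence measured at successive time points.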

[19] = qHTS RealTime-Glo MT Cell Viability Assay in HepG2 cells - 40 hour (AID 1224870); further: nearly all actives have a fitted effect of over 50% in size
Procedure, shortened: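 HepG2 cells mixed with RealTime-Glo MT reagents (NanoLuc plus cell-permeant prosubstrate) were seeded at 600 cells/well, incubated 5 h at 37 C/5% CO2, then pinned with compounds in DMSO; nonlytic luminescence tracked viability during 40 h treatment.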

[20] = A CellTox Green Cytotoxicity Assay to monitor cytotoxicity in HEK293 cells - 40 hour (AID 1224871); further: nearly all actives have a fitted effect of over 45% in size
Procedure, shortened: as §1
On the % scale 0 is the no-effect control and ±100 the full control effect.

Sequence of Thyrotropin receptor (Homo sapiens) (P16473 whole entry, looked up): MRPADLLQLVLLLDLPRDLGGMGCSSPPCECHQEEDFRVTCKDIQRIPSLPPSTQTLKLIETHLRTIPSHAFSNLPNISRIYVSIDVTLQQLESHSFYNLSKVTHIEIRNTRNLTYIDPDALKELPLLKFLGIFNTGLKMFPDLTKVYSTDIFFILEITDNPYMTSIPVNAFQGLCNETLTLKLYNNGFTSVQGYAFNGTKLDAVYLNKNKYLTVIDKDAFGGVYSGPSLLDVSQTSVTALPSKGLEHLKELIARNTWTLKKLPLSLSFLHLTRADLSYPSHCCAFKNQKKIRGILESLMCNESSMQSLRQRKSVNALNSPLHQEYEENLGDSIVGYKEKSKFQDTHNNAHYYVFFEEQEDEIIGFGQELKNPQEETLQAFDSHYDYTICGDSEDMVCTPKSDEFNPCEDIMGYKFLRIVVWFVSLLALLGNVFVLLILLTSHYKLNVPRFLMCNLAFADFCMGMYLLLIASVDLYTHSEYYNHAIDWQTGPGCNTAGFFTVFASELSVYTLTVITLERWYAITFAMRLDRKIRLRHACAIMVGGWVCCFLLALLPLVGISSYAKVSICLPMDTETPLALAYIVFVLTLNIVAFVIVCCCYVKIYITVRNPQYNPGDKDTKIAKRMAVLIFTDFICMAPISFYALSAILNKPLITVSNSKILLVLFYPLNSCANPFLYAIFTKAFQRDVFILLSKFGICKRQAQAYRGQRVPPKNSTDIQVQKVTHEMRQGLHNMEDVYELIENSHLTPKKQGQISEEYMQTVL
Sequence of Nuclear receptor subfamily 1 group I member 3 (Homo sapiens) (Q14994 whole entry, looked up): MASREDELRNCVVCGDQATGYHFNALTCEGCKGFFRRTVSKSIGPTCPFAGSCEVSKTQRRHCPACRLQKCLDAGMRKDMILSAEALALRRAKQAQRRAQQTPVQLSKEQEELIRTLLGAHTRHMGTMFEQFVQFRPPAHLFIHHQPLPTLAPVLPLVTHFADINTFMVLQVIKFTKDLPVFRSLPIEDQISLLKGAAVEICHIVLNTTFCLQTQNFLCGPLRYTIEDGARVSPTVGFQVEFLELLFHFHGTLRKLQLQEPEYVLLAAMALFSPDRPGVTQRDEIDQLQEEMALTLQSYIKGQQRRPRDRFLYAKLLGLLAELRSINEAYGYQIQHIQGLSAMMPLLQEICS
Sequence of Luciferin 4-monooxygenase (Photinus pyralis) (P08659 whole entry, looked up): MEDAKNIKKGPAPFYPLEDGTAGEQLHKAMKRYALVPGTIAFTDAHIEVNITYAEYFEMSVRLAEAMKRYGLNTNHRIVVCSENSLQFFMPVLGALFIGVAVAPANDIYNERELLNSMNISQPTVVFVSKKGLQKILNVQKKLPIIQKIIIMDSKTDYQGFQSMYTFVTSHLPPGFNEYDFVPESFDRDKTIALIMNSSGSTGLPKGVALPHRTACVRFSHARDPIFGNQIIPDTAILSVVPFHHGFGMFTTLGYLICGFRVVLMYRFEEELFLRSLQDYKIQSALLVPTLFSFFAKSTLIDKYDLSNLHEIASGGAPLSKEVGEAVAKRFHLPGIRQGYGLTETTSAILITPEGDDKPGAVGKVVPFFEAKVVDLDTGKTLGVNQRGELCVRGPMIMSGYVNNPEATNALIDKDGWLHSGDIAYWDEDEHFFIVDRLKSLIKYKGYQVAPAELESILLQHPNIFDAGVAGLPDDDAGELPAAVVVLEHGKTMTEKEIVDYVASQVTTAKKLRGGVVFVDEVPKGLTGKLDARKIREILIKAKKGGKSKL

C=C(C)C(=O)OCC(O)CO (centres undefined)
inactive: Potency [1] | outcome [2] | outcome [3] | Potency [4] | Potency [5] | outcome [6] | Potency [7] | Potency [8] | Potency [9] | Potency [10] | Potency [11] | outcome [12] | outcome [13] | Potency [14] | outcome [15] | outcome [16] | Potency [17] | outcome [18] | Potency [19] | Potency [20]

CC1CCC(CO)CC1 (centres undefined)
inactive: Potency [1] | outcome [2] | outcome [3] | Potency [4] | Potency [5] | outcome [6] | Potency [9] | Potency [10] | Potency [11] | outcome [12] | outcome [13] | outcome [16] | Potency [17] | outcome [18] | Potency [19] | Potency [20]

COCCOCC(OC)OC
inactive: Potency [1] | outcome [2] | outcome [3] | Potency [4] | Potency [5] | outcome [6] | Potency [7] | Potency [8] | Potency [9] | Potency [11] | outcome [12] | outcome [13] | Potency [14] | outcome [15] | outcome [16] | Potency [17] | outcome [18] | Potency [19] | Potency [20]

CCCCCCC1CCC(=O)O1 (centres undefined)
inactive: Potency [1] | outcome [2] | outcome [3] | Potency [4] | Potency [5] | outcome [6] | Potency [7] | Potency [8] | Potency [9] | outcome [12] | outcome [13] | Potency [14] | outcome [15] | outcome [16] | Potency [17] | outcome [18] | Potency [19] | Potency [20]

C=COCC1CCC(COC=C)CC1 (centres undefined)
inactive: Potency [1] | outcome [2] | outcome [3] | Potency [4] | Potency [5] | outcome [6] | Potency [7] | Potency [8] | Potency [9] | Potency [10] | Potency [11] | outcome [12] | Potency [14] | outcome [15] | outcome [16] | Potency [17] | outcome [18] | Potency [19] | Potency [20]

COCCOC[C@H](CC1(C(=O)NC2CCC(C(=O)O)CC2)CCCC1)C(=O)Oc1ccc2c(c1)CCC2 (some centres undefined)
inactive: Potency [1] | outcome [2] | outcome [3] | Potency [4] | Potency [5] | outcome [6] | Potency [7] | Potency [8] | Potency [10] | outcome [12] | outcome [13] | Potency [14] | outcome [15] | outcome [16] | Potency [17] | Potency [19]

CC1=C(C/C=C(\C)CCC[C@H](C)CCC[C@H](C)CCCC(C)C)C(=O)c2ccccc2C1=O
inactive: Potency [1] | outcome [2] | outcome [3] | Potency [4] | Potency [5] | outcome [6] | Potency [7] | Potency [8] | Potency [9] | Potency [10] | Potency [11] | outcome [12] | outcome [13] | Potency [14] | outcome [15] | outcome [16] | Potency [19] | Potency [20]

CCOC(=O)CCC(=O)OCC
inactive: Potency [1] | outcome [2] | outcome [3] | Potency [4] | Potency [5] | outcome [6] | Potency [7] | Potency [8] | Potency [9] | Potency [10] | Potency [11] | outcome [12] | outcome [13] | Potency [14] | outcome [15] | outcome [16] | Potency [17] | outcome [18] | Potency [19] | Potency [20]

C[N+]1(CC2COC(c3ccccc3)(c3ccccc3)O2)CCCCC1 (centres undefined)
inactive: activity change, negative = inhibition [1] -3.43% [at 23.6 µM] | viability change, negative = cytotoxic [2] 1.16% [at 19 µM] | activity change, negative = cytotoxicity [3] 4.57% [at 19 µM] | activity, negative = inhibition [4] -9.35% [at 19 µM] | activation [5] -2.79% [at 19 µM] | viability change, negative = cytotoxic [6] -2.82% [at 19 µM] | activation [8] 0.389% [at 19 µM] | activity change, negative = cytotoxicity [10] 0.991% [at 15.8 µM] | activation (H2AX phosphorylation) [11] -1.86% [at 31.6 µM] | activation [12] 0.207% [at 15.8 µM] | activity change, negative = cytotoxicity [13] -1.84% [at 31.6 µM] | activity, negative = inhibition [14] 4.63% [at 19 µM] | activity change, positive = activation [15] 2.6% [at 19 µM] | activity change, negative = cytotoxicity [16] -0.511% [at 15.8 µM] | activity change, negative = cytotoxic [17] -5.88% [at 15.8 µM] | cytotoxicity [18] -9.06% [at 15.8 µM] | cytotoxicity increase [20] -8.19% [at 15.8 µM]

CCC(C)(CCCC(C)C)OC(C)=O (centres undefined)
inactive: Potency [1] | outcome [2] | outcome [3] | Potency [4] | Potency [5] | outcome [6] | Potency [9] | Potency [10] | Potency [11] | outcome [12] | outcome [13] | outcome [16] | Potency [17] | outcome [18] | Potency [19]

CC1OC1C1CCC2(C)OC2C1 (centres undefined)
inactive: Potency [1] | outcome [2] | outcome [3] | Potency [4] | Potency [5] | outcome [6] | Potency [9] | Potency [10] | Potency [11] | outcome [12] | outcome [13] | outcome [16] | Potency [17] | outcome [18] | Potency [19] | Potency [20]

CCOC(=O)OC(C)OC1=C(C(=O)Nc2ccccn2)N(C)S(=O)(=O)c2ccccc21 (centres undefined)
inactive: Potency [1] | outcome [2] | outcome [3] | Potency [4] | Potency [5] | outcome [6] | Potency [7] | Potency [8] | Potency [9] | Potency [10] | Potency [11] | outcome [12] | outcome [13] | Potency [14] | outcome [15] | outcome [16] | Potency [17] | outcome [18] | Potency [19] | Potency [20]

O=C(CO)[C@@H](O)[C@H](O)[C@@H](O)CO
inactive: Potency [1] | outcome [2] | outcome [3] | Potency [4] | Potency [5] | outcome [6] | Potency [7] | Potency [8] | Potency [9] | Potency [10] | Potency [11] | outcome [12] | outcome [13] | Potency [14] | outcome [15] | outcome [16] | Potency [17] | outcome [18] | Potency [19] | Potency [20]
